Screening results: PubChem BioAssay, Johns Hopkins Ion Channel Center
Sampled rows, rich in hits. Any-hit rate of the full collection: about 2.3%.
TMEM16A inh – mouse TMEM16A channel inhibition, primary screen. Q8BHY3. HEK293 TMEM16A/YFP iodide influx fluorescence, ionomycin. normalized B-score (activity score, 25-100; higher = stronger inhibition) at 10 µM. 310,000 tested, 1.2% active. AID 588511;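 active = ratio plate-corrected score three or more library SD toward inhibition, starting fluorescence score within five deviations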;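 also: score derived from kinetic fluorescence span divided by baseline fluorescence per well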
CHT allo act – human CHT allosteric activation. 310,000 tested, 0.49% active. AID 488977. CHT-expressing cells, membrane potential dye, choline EC20; active compounds read high; LV-AA mutant CHT in HEK293 cells. Q9GZV3. B-score at 10 µM;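 active = initial fluorescence not abnormally high and integrated response B-score, plate-corrected, over 3 SD above library mean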
CHT block – inhibitors of human choline transporter CHT; Q9GZV3; CHT-expressing cells, membrane potential dye, choline response; active compounds read low; B-score at 10 µM; 310,000 tested, 0.86% active;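 active = B-score over 3 SD under the library average, and starting fluorescence ratio not unusually high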;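 also: choline stimulus applied at its EC90 after an EC20 pre-addition; B-score computed on integrated fluorescence ratio after choline addition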
ANO1 activ – mouse TMEM16A channel activation, primary screen | HEK293 TMEM16A/YFP-H148Q/I152L, iodide quench fluorescence; active compounds read low | B-score at 10 µM | Q8BHY3 | AID 623877 | 340,000 tested, 0.3% active;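 active = fluorescence-ratio B-score plate-corrected deviation score at least 3 library SD below zero, with starting fluorescence score within 5 deviations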;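 also: channel opened by trigger with iodide after compound preincubation; score built on the fluorescence ratio of max minus min over baseline; more negative score means more quench and so TMEM16A activation or potentiation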
Numbers without * were called inactive; i = inactive; . = no result given.

SMILES | TMEM16A inh | CHT allo act | CHT block | ANO1 activ
Cc1cc(Cl)ccc1OC(C)C(=O)Nc1ccccc1N1CCOCC1 (configuration not stated) | 100* | i | i | -19.5*
Cn1nnc2cc(C(=O)NC3CC3)ccc21 | i | i | i | -29.4*
Cc1ccc(S(=O)(=O)N2CCCC2C(=O)N2CCCCCC2)cc1 (configuration not stated) | i | i | i | i
COc1ccc(S(=O)(=O)NCCSCc2ccc(Cl)cc2)cc1NC(C)=O | . | . | . | i
COc1cc(CNC(=O)c2cc(C(=O)NCc3cc(OC)cc(OC)c3)n(C)n2)cc(OC)c1 | . | . | . | i
CN(C)C1=NC[C@H](Cc2ccccc2)N1CC1CCC(C(C)(C)C)CC1 (some centres not stated) | i | 15.3* | i | i
Cc1cc(Cl)c(S(=O)(=O)N2CCN(c3ccc(F)cc3)CC2)cc1OCC(=O)NC1CCCCC1 | 25* | i | i | i
CCCCC(=O)N(c1ccc(C(=O)O)cc1)c1nc(-c2ccc(Cl)cc2)c(CC)s1 | 100* | i | i | i
C=C1/C(=C\C=C2/CCC[C@]3(C)[C@@H]([C@H](C)CCCC(C)(C)O)CC[C@@H]23)C[C@@H](O)C[C@@H]1O | 100* | i | i | .
Cc1ccc(S(=O)(=O)N2CCN(c3nn(C)c(=O)n(C)c3=O)CC2)cc1C | . | . | . | i
CCOC(=O)c1c(CSc2ccc(C)cc2)n(C)c2cc(Br)c(O)c(CN(C)C)c12 | i | i | i | i
CC1(C)CCC(=O)N2CC[C@H]3c4cc5ccccc5nc4C[C@@H]1[C@H]32 | . | . | . | i
CC1=CC2=NC(=O)/C(=C\c3cc(C)n(-c4ccccc4)c3C)C(=N)N2O1 | i | i | i | -4.95*
CCCn1c2ccccc2c2cnn(CC(=O)O)c(=O)c21 | i | i | i | i
O=C1CC(N2CCN(c3ccc(Cl)cc3)CC2)C(=O)N1c1ccc(F)cc1 (configuration not stated) | i | i | i | i
COc1ccc(S(=O)(=O)N2CCCCCC2)cc1C(=O)N(C)Cc1ccc(Cl)cc1Cl | i | i | i | -21.6*
CC(Sc1nnc2c(n1)[nH]c1ccccc12)C(=O)N(C)C1CCCCC1 (configuration not stated) | 100* | i | i | i
COc1cc(OC)c(NC(C)C(=O)N2CCCC2)cc1Cl (configuration not stated) | i | i | -8.7* | i
CCOC(=O)CCCCCC(=O)Nc1ccc2c(c1)C(=O)N([C@H](C)CO)C[C@@H](C)[C@H](CN(C)Cc1ccc3c(c1)OCO3)O2 | . | . | . | i
O=C1OC(CN(Cc2ccccc2)Cc2ccccc2)CN1N=Cc1ccc([N+](=O)[O-])o1 (configuration not stated) | . | . | . | i
Cc1ccc(-c2nn3c(C)nnc3s2)cc1NC(=O)C(C)C | i | i | i | i
O=C(O)c1ccc(C=NN=C2c3ccccc3-c3ccccc32)cc1 | . | . | . | -4.82*
Cc1ccc(S(=O)(=O)N2CCN(C(=O)CCOc3cc(C)ccc3C)CC2)cc1 | . | . | . | -43.9*
COc1ccc(/C=C2\SC(N)=NC2=O)cc1Br | i | i | i | i
CC(C)(C)n1cnc2cc(NCc3ccc(Br)cc3)ccc21 | i | i | i | -9.02*
SMILES | TMEM16A inh | CHT allo act | CHT block | ANO1 activ
CS(=O)(=O)N(Cc1ccco1)Cc1ccccc1Cl | i | i | i | i
CCNc1nc(C#N)nc2c1ncn2-c1cc(F)cc(F)c1 | . | . | . | i
CCOC(=O)c1ccc(NC(=S)N2CCC(O)CC2)cc1 | i | i | i | i
O=C(Nc1ccc(Cl)cc1)C1CCCN(c2cnccn2)C1 (configuration not stated) | i | i | i | i
CCOC(=O)/C(=C\c1cccnc1)C(=O)c1cc(C(C)=O)c(Nc2ccccc2)s1 | 25* | i | i | -10.5*
Nc1nc(N)nc(C2C=CCCC2)n1 (configuration not stated) | . | . | . | i
COc1cc(C)nc(N2CCCC(C(=O)Nc3cc(Cl)ccc3OC)C2)n1 (configuration not stated) | 25* | i | i | i
O=[N+]([O-])c1ccc(NC(=S)NCc2ccc(F)cc2)cc1 | 25* | i | i | -5*
CN(C)S(=O)(=O)c1ccc(N2CCCC2)c(C(=O)N2CCN(S(=O)(=O)c3ccccc3F)CC2)c1 | i | i | i | i
CSc1cccc(NC(=O)COC(=O)C2CCN(S(=O)(=O)c3ccccc3)CC2)c1 | . | . | . | i
COc1ccc(NC(=O)CNc2ccccc2N2CCCC2=O)cc1S(=O)(=O)N1CCOCC1 | . | . | . | i
Cc1ccnc(SCCn2c(N3CCN(Cc4ccccc4)CC3)nc3c2c(=O)[nH]c(=O)n3C)n1 | i | i | i | i
COC(=O)C1CCCCN1C(=O)c1cc(COc2cccc3cnccc23)on1 (configuration not stated) | 25* | i | i | i
COc1cccc(/C=N/NC(=O)C(=O)NCc2cccnc2)c1O | i | i | i | i
O=C(Nc1ccc(Cl)cc1)C1CCCN(C2=NS(=O)(=O)c3ccccc32)C1 (configuration not stated) | . | . | . | i
CN(C)Cc1c(O)ccc2occ(C(=O)c3ccccc3)c12 | 25* | i | i | i
Cc1nn(-c2ccc([N+](=O)[O-])cc2)c2c1C(c1cccc(Br)c1)N1C(=N2)C(=O)Nc2ccccc21 (configuration not stated) | i | i | -6.63* | i
COC(=O)C1CCN(Cc2ccc(OCCCN3CCN(c4ccc([N+](=O)[O-])cc4)CC3)cc2)CC1 | 25* | i | i | i
Cc1cccc(N2CCN(Cc3cc(=O)n4ccsc4n3)CC2)c1C | i | i | i | -13.8*
O=C(Nc1nc2ccccc2[nH]1)C1CCCO1 (configuration not stated) | i | i | i | i
Cc1ccccc1C(=O)N1CCC(C(=O)Nc2nc3ccc(F)cc3s2)CC1 | 25* | i | i | i
Cc1ccc(Cl)cc1N1CCN(Cc2cc(=O)n3ccsc3n2)CC1 | i | i | i | i
CN(Cc1cccnc1)C(=O)c1cc(S(=O)(=O)Nc2ccccc2F)ccc1Cl | . | . | . | i
C/C(=N\NS(=O)(=O)c1ccccc1)c1cc(Cl)cc(Cl)c1O | 100* | i | i | i
Cc1cccc(OCC(=O)Nc2ccc(C(=O)Nc3ccccc3C(=O)O)cc2)c1C | i | i | -5.58* | i
O=C(COC(=O)c1cc(S(=O)(=O)Nc2ccccc2Cl)ccc1O)Nc1nc2ccccc2s1 | . | . | . | -41.5*
